Measurements: PubChem BioAssay AID1159580 (chemical genetic matrix, 2015)
Where “and” joins values, the source holds several entries; their conditions need not be identical. Equal entries are not always repeated. The whole screen tested about 5,500 compounds, of which about 2,000 (36%) were called active. About 18% were inconclusive and are not listed. Cut-off read from the data, not from the text of the source: active = normalized growth mostly below about 0.91 (no sharp cut-off); inconclusive = no clear call, values can overlap the other calls; inactive = mostly above about 0.92. The list shows a part of the results.

Experiment: chemical genetic growth profiling, strain panel (AID 1159580);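 note: tested at 20 µM; growth read once vehicle control cultures reached saturation at 30 °C; 1 = growth at the plate median or of vehicle wells; lower values mean less growth of the strain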
Details: S. cerevisiae deletion strains, growth OD

Measured: normalized growth

NS(=O)(=O)c1cc2c(cc1C(F)(F)F)NC(Cc1ccccc1)NS2(=O)=O (stereo not drawn)
inactive: locus YAL021C, strain ccr4, active compounds read low 1 | locus YAL026C, strain drs2, active compounds read low 0.979 | locus YAL030W, strain snc1, active compounds read low 0.989 | locus YBL061C, strain skt5, active compounds read low 0.986 | locus YBR009C, strain hhf1, active compounds read low 0.988 | locus YBR021W, strain FUR4, active compounds read low 1.02 | locus YBR023C, strain chs3, active compounds read low 0.992 | locus YBR171W, strain sec66, active compounds read low 0.981 | locus YBR229C, strain ROT2, active compounds read low 1 | locus YBR231C, strain swc5, active compounds read low 0.986 | locus YBR279W, strain paf1, active compounds read low 1 | locus YCL011C, strain gbp2, active compounds read low 0.973 | locus YCL016C, strain dcc1, active compounds read low 0.988 | locus YCL029C, strain bik1, active compounds read low 1.01 | locus YCL061C, strain MRC1, active compounds read low 0.991 | locus YCL069W, strain vba3, active compounds read low 1 | locus YCR088W, strain abp1, active compounds read low 0.993 | locus YDL005C, strain med2, active compounds read low 0.991 | locus YDL035C, strain GPR1, active compounds read low 1.02 | locus YDL040C, strain nat1, active compounds read low 1.01 | locus YDL074C, strain BRE1, active compounds read low 0.969 | locus YDL101C, strain DUN1, active compounds read low 1 | locus YDL134C, strain PPH21, active compounds read low 1.02 | locus YDL185W, strain tfp1, active compounds read low 1.01 | locus YDL192W, strain arf1, active compounds read low 1.01 | locus YDR001C, strain nth1, active compounds read low 0.98 | locus YDR069C, strain doa4, active compounds read low 0.997 | locus YDR101C, strain arx1, active compounds read low 0.985 | locus YDR137W, strain rgp1, active compounds read low 0.977 | locus YDR159W, strain sac3, active compounds read low 0.991 | locus YDR162C, strain NBP2, active compounds read low 1.01 | locus YDR195W, strain ref2 0.983 | locus YDR297W, strain sur2, active compounds read low 0.986 | locus YDR318W, strain mcm21, active compounds read low 1.01 | locus YDR334W, strain swr1, active compounds read low 0.953 | locus YDR335W, strain msn5, active compounds read low 0.991 | locus YDR388W, active compounds read low 1.01 | locus YDR392W, strain spt3, active compounds read low 0.943 | locus YDR502C, strain sam2, active compounds read low 0.996 | locus YEL003W, strain gim4, active compounds read low 0.983 | locus YEL037C, strain rad23, active compounds read low 0.984 | locus YEL061C, strain CIN8 (second series), active compounds read low 0.989 | locus YEL061C, strain CIN8, active compounds read low 1 | locus YER015W, strain faa2, active compounds read low 0.992 | locus YER016W, strain bim1, active compounds read low 0.992 | locus YER110C, active compounds read low 1.02 | locus YER111C, strain swi4, active compounds read low 0.999 | locus YER155C, strain BEM2 (second series), active compounds read low 0.974 | locus YER155C, strain BEM2, active compounds read low 0.999 | locus YER167W, strain BCK2, active compounds read low 1.01 | locus YFR010W, strain ubp6, active compounds read low 0.971 | locus YGL078C, strain dbp3, active compounds read low 0.995 | locus YGL086W, strain mad1, active compounds read low 0.99 | locus YGL167C, strain pmr1, active compounds read low 0.989 | locus YGL173C, strain kem1, active compounds read low 0.981 | locus YGL227W, strain vid30, active compounds read low 1 | locus YGL240W, strain doc1, active compounds read low 0.984 | locus YGL248W, strain PDE1, active compounds read low 0.999 | locus YGL253W, strain hxk2, active compounds read low 0.998 | locus YGR135W, strain pre9, active compounds read low 1.04 | locus YGR229C, strain SMI1, active compounds read low 1 | locus YGR252W, strain gcn5, active compounds read low 1.01 | locus YHR013C, strain ard1, active compounds read low 0.967 | locus YHR027C, strain rpn1, active compounds read low 0.971 | locus YHR030C, strain SLT2, active compounds read low 1 and 0.973 | locus YHR079C, strain IRE1 (second series), active compounds read low 1.01 | locus YHR079C, strain IRE1, active compounds read low 0.98 | locus YHR094C, strain hxt1, active compounds read low 1.01 | locus YHR129C, strain ARP1, active compounds read low 1.01 | locus YHR142W, strain chs7, active compounds read low 0.96 | locus YHR200W, strain rpn10, active compounds read low 1.01 | locus YIL066C, strain RNR3, active compounds read low 0.999 | locus YIL073C, strain SPO22, active compounds read low 1.05 | locus YIL125W, strain kgd1, active compounds read low 0.999 | locus YIR030C, strain dcg1, active compounds read low 1.01 | locus YJL092W, strain hpr5, active compounds read low 1 | locus YJL095W, strain BCK1 (second series), active compounds read low 0.997 | locus YJL095W, strain BCK1, active compounds read low 0.97 and 0.978 | locus YJL115W, strain asf1, active compounds read low 0.966 | locus YJL129C, strain trk1, active compounds read low 1 | locus YJL134W, strain LCB3, active compounds read low 1 | locus YJL154C, strain vps35, active compounds read low 0.985 | locus YJL164C, strain tpk1, active compounds read low 0.984 | locus YJL166W, strain qcr8, active compounds read low 0.97 | locus YJL168C, strain set2, active compounds read low 1.01 | locus YJL187C, strain SWE1 (second series), active compounds read low 0.984 | locus YJL187C, strain SWE1, active compounds read low 0.994 | locus YJR043C, strain POL32, active compounds read low 0.982
